# Results from the supplement of paper PMC4466140.
# Columns and labels:
# Assay in all cases: SPOT peptide array binding signal intensity (averaged, normalized) (arbitrary units (background-subtracted, floor 0; scale differs between SH3 domains)); higher = stronger binding of the SH3 domain to the peptide
# [1] = target: AgAbp1
# Protocol: (§1)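 GST-tagged SH3 domains from S. cerevisiae (Sc), A. gossypii (Ag), C. albicans (Ca) and S. pombe (Sp) were incubated at 10 ug/ml overnight at 4 C on cellulose SPOT membranes carrying 292 synthetic 15-mer peptides mined from the S. cerevisiae proteome (cysteines replaced by serines). Binding was detected with anti-GST antibody, HRP secondary and chemiluminescence, quantified with Genespotter, and reported as normalized spot intensities averaged over biological replicates.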
# [2] = target: AgBbc1
# Protocol: as §1
# [3] = target: AgBem1-D1
# Protocol: as §1
# [4] = target: AgBzz1-D1
# Protocol: as §1
# [5] = target: AgBzz1-D2
# Protocol: as §1
# [6] = target: AgCyk3
# Protocol: as §1
# [7] = target: AgFus1
# Protocol: as §1
# [8] = target: AgHof1
# Protocol: as §1
# [9] = target: AgHse1
# Protocol: as §1
# [10] = target: AgLsb1
# Protocol: as §1
# [11] = target: AgLsb4
# Protocol: as §1
# [12] = target: AgMyo5
# Protocol: as §1
# [13] = target: AgNbp2
# Protocol: as §1
# [14] = target: AgRvs167
# Protocol: as §1
# [15] = target: AgSho1
# Protocol: as §1
# [16] = target: AgSla1-D1-D2
# Protocol: as §1
# [17] = target: AgSla1-D3
# Protocol: as §1
# [18] = target: CaAbp1-D1
# Protocol: as §1
# [19] = target: CaAbp1-D2
# Protocol: as §1
# [20] = target: CaBbc1
# Protocol: as §1
# [21] = target: CaBem1-D1
# Protocol: as §1
# [22] = target: CaBzz1-D1
# Protocol: as §1
# [23] = target: CaBzz1-D2
# Protocol: as §1
# [24] = target: CaCyk3
# Protocol: as §1
# [25] = target: CaFus1
# Protocol: as §1
# [26] = target: CaHof1
# Protocol: as §1
# [27] = target: CaHse1
# Protocol: as §1
# [28] = target: CaLsb1
# Protocol: as §1
# [29] = target: CaLsb4
# Protocol: as §1
# [30] = target: CaMyo5
# Protocol: as §1
binder,measurement,setting,value
QRKSLRRPTLSKPAV,SPOT peptide array binding signal intensity,[1],32
same,SPOT peptide array binding signal intensity,[2],108
same,SPOT peptide array binding signal intensity,[3],210
same,SPOT peptide array binding signal intensity,[4],40.5
same,SPOT peptide array binding signal intensity,[5],42
same,SPOT peptide array binding signal intensity,[6],1
same,SPOT peptide array binding signal intensity,[7],336
same,SPOT peptide array binding signal intensity,[8],66
same,SPOT peptide array binding signal intensity,[9],244
same,SPOT peptide array binding signal intensity,[10],4.25
same,SPOT peptide array binding signal intensity,[11],17
same,SPOT peptide array binding signal intensity,[12],1.5
same,SPOT peptide array binding signal intensity,[13],108
same,SPOT peptide array binding signal intensity,[14],1.67
same,SPOT peptide array binding signal intensity,[15],10
same,SPOT peptide array binding signal intensity,[16],14
same,SPOT peptide array binding signal intensity,[17],3.75
same,SPOT peptide array binding signal intensity,[18],272
same,SPOT peptide array binding signal intensity,[19],220
same,SPOT peptide array binding signal intensity,[20],338
same,SPOT peptide array binding signal intensity,[21],79
same,SPOT peptide array binding signal intensity,[22],78
same,SPOT peptide array binding signal intensity,[23],104
same,SPOT peptide array binding signal intensity,[24],16.5
same,SPOT peptide array binding signal intensity,[25],298
same,SPOT peptide array binding signal intensity,[26],≤ 0
same,SPOT peptide array binding signal intensity,[27],10
same,SPOT peptide array binding signal intensity,[28],0.5
same,SPOT peptide array binding signal intensity,[29],89.5
same,SPOT peptide array binding signal intensity,[30],3.5
